The target in assay [1] is Mitogen-activated protein kinase 10 (Homo sapiens) (UniProt P53779). The settings on record: at 10 µM.
In assay [2] the target is Vascular endothelial growth factor receptor 2 (Homo sapiens) (UniProt P35968). The settings on record: at 1 µM.
The target is the same in assay [3]. The settings on record: at 10 µM.
Assay [4] has as its target LIM domain kinase 1 (Homo sapiens) (UniProt P53667). The settings on record: at 1 µM.
Assay [5] has the same target. The settings on record: at 10 µM.
Assay [6] has as its target T1, Serine/threonine-protein kinase STK11 (Homo sapiens) (UniProt Q15831).
T1 sequence (whole entry): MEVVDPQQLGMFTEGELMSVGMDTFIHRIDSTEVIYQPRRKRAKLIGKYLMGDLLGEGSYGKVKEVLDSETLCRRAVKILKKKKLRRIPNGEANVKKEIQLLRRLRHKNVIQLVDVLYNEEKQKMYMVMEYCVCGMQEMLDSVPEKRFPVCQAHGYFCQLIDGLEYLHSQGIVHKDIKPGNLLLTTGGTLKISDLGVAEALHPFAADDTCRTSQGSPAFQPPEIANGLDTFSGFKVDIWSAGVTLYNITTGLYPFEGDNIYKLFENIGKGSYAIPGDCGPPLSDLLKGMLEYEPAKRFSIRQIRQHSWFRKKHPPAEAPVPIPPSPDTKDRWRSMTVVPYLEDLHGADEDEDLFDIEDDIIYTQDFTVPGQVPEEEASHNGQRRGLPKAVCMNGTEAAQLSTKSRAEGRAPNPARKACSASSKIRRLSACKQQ
The settings on record: at 1 µM.

Assay [7] concerns the target T1, Serine/threonine-protein kinase STK11 (Homo sapiens). The settings on record: at 10 µM.
Assay [8] deals with Serine/threonine-protein kinase 10 (Homo sapiens) (UniProt O94804). The settings on record: at 1 µM.
Assay [9] has the same target. The settings on record: at 10 µM.
The target of assay [10] is Tyrosine-protein kinase Lck (Homo sapiens) (UniProt P06239). The settings on record: at 1 µM.
Assay [11] shares this target. The settings on record: at 10 µM.
The target is the same in assay [12]. The settings on record: at 1 µM. This is another data set of the same source.
The target is the same in assay [13]. The settings on record: at 10 µM. This is another data set of the same source.
In assay [14] the target is Tyrosine-protein kinase Lyn (Homo sapiens) (UniProt P07948). The settings on record: at 1 µM.
Assay [15] shares this target. The settings on record: at 10 µM.
Assay [16] addresses Mitogen-activated protein kinase 3 (Homo sapiens) (UniProt P27361). The settings on record: at 1 µM.
For assay [17] the target is unchanged. The settings on record: at 10 µM.
Assay [18] addresses Mitogen-activated protein kinase 1 (Homo sapiens) (UniProt P28482). The settings on record: at 1 µM.
For assay [19] the target is unchanged. The settings on record: at 10 µM.
The target in assay [20] is MAP kinase-activated protein kinase 2 (Homo sapiens) (UniProt P49137). The settings on record: at 1 µM.
MAP kinase-activated protein kinase 2 (Homo sapiens), sequence (P49137 whole entry, looked up): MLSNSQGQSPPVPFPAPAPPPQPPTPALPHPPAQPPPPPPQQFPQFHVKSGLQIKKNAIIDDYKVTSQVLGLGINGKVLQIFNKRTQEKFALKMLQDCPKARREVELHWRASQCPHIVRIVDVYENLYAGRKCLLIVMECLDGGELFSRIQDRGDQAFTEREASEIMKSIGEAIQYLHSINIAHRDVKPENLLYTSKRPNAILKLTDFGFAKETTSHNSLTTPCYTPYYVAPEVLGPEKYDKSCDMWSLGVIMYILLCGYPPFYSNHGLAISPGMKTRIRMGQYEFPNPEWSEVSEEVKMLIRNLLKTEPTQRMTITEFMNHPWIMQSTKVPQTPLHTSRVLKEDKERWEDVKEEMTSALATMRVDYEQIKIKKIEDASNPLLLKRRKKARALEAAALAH

Vascular endothelial growth factor receptor 2 (Homo sapiens), sequence (P35968 whole entry): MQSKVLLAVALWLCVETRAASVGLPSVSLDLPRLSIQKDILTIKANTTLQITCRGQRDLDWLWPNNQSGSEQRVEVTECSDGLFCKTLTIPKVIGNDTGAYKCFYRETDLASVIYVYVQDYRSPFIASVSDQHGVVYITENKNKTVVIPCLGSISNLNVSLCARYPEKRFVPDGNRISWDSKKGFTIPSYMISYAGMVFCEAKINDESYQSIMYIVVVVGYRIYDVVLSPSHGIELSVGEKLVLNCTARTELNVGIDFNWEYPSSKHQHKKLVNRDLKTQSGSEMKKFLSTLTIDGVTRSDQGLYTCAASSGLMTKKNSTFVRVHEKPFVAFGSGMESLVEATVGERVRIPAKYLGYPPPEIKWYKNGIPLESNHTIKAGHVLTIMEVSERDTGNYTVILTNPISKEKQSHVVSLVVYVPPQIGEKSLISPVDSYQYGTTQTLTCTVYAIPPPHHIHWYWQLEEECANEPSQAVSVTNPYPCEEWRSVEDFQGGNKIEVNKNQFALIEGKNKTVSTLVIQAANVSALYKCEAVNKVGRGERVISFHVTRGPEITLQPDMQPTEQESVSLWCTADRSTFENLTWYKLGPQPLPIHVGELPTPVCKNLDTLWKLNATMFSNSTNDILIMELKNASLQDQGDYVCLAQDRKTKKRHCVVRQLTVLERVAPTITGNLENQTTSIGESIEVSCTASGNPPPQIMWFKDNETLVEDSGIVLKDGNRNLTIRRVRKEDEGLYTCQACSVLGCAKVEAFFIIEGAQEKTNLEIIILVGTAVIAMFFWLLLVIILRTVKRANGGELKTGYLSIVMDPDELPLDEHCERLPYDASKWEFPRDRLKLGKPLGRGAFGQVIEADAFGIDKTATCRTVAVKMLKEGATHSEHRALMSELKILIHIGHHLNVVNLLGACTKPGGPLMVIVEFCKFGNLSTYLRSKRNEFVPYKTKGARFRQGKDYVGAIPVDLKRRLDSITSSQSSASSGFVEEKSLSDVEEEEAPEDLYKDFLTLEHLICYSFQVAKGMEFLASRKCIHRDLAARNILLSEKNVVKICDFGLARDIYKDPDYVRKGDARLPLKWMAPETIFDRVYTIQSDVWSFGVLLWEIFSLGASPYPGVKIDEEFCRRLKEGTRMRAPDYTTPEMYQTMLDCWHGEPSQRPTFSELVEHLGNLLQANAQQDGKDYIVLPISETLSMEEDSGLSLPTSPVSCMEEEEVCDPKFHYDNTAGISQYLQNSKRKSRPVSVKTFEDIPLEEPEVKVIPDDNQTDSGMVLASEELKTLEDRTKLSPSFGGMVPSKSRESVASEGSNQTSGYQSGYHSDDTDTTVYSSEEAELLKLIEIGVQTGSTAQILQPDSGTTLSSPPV
Mitogen-activated protein kinase 3 (Homo sapiens), sequence (P27361 whole entry): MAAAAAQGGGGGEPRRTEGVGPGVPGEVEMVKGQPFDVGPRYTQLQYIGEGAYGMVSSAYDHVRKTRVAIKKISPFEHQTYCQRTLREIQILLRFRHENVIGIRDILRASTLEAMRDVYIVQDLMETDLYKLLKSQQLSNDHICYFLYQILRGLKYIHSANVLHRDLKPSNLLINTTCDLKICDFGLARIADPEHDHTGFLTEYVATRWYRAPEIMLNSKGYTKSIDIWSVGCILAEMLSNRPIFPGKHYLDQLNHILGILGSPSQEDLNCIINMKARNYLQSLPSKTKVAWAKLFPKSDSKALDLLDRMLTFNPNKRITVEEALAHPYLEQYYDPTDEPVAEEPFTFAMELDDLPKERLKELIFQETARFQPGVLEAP
Mitogen-activated protein kinase 10 (Homo sapiens), sequence (P53779 whole entry): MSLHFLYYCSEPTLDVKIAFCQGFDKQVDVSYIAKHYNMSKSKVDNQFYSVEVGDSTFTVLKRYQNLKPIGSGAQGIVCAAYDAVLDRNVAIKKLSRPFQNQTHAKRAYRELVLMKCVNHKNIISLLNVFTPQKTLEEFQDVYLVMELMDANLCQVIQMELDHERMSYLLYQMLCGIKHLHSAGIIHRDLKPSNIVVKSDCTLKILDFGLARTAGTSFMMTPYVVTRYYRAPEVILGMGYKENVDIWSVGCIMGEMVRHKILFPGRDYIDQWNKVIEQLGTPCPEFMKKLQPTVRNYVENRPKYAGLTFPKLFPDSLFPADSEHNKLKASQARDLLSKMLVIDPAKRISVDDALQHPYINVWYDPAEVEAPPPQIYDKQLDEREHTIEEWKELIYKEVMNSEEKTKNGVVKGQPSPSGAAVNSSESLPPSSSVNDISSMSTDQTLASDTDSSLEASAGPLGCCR
Mitogen-activated protein kinase 1 (Homo sapiens), sequence (P28482 whole entry): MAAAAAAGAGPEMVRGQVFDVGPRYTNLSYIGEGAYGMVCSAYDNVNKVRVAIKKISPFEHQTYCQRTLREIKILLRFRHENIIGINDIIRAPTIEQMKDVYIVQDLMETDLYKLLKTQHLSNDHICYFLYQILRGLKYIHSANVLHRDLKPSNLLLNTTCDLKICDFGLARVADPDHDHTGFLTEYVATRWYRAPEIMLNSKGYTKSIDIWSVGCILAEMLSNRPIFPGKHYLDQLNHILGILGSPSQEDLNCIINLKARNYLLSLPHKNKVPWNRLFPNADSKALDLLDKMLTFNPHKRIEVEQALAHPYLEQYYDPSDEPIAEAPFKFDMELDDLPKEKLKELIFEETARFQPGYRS
Tyrosine-protein kinase Lck (Homo sapiens), sequence (P06239 2-509 limits assumed): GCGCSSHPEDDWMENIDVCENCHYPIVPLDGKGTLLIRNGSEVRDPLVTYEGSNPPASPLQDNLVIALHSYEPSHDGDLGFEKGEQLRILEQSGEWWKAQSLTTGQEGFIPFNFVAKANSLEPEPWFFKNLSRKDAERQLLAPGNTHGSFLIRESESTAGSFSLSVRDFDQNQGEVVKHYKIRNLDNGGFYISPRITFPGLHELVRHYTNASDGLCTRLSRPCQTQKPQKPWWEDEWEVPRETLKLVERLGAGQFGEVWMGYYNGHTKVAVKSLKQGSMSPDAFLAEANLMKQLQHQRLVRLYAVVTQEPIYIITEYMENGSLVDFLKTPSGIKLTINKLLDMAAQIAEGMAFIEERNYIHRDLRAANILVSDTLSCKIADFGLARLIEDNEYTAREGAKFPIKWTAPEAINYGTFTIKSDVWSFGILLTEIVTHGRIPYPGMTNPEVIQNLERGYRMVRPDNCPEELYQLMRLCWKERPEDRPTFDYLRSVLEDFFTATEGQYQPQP
Serine/threonine-protein kinase 10 (Homo sapiens), sequence (O94804 whole entry, looked up): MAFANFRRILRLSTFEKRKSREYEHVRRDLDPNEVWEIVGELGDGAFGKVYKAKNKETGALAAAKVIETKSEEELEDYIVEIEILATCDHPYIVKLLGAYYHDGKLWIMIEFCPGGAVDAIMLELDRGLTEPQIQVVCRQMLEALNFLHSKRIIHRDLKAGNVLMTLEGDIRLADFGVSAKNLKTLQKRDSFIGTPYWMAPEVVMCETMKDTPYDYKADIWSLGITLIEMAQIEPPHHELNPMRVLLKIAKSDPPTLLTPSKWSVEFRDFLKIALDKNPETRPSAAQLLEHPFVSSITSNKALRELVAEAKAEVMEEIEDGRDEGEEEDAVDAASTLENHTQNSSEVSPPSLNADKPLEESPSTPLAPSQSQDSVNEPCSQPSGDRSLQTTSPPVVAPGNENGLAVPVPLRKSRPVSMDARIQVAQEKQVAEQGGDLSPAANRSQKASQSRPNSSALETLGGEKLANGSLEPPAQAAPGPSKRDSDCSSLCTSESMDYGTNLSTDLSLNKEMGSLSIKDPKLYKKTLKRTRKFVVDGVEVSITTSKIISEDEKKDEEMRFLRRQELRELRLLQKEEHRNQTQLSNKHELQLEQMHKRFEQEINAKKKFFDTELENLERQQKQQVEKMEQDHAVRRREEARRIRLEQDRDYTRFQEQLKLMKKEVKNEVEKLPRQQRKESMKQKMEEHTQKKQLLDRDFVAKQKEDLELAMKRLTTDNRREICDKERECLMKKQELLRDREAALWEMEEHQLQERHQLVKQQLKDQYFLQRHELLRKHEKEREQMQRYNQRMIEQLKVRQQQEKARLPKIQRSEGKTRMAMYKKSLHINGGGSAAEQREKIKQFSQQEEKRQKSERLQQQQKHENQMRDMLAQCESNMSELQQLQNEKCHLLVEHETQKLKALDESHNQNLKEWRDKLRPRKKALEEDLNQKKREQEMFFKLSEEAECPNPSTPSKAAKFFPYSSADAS
Tyrosine-protein kinase Lyn (Homo sapiens), sequence (P07948 2-512 limits assumed): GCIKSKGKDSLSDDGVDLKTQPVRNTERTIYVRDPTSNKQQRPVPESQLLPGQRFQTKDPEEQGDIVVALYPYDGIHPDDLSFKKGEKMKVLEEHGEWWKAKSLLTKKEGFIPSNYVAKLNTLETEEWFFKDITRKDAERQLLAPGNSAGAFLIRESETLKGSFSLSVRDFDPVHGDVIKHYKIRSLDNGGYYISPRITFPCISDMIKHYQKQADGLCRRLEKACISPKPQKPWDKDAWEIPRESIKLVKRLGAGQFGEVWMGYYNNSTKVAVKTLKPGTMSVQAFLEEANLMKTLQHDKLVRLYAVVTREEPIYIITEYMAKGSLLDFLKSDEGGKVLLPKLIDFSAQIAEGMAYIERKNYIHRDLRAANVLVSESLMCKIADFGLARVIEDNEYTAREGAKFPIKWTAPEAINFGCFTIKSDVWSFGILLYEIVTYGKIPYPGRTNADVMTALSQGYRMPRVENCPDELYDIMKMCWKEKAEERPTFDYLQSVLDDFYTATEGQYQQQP

Consider `O=C1Nc2cc(Br)ccc2/C1=C1/Nc2ccccc2/C1=N\O`, for which the residual activity worked out at 16% in assay [1]; 3% in assay [2]; 2% in assay [3]; 33% in assay [4]; 49% in assay [5]; 99% in assay [6]. The residual activity in assay [7] worked out at 81%; in assay [8], 72%; in assay [9], 69%; in [10], 2%; in [11], 10%; in assay [12], 1%. The residual activity in assay [13] was found to be 19%; in assay [14], 4%; in assay [15] it was 1%; in assay [16] it was 102%; in [17], 80%; in assay [18], 108%. Further, the residual activity in assay [19] was found to be 106%; in assay [20], 96%.

As to `Cc1nc(-c2ccccc2)c(-c2ccncc2)o1`, the residual activity in [1] turned out to be 19%; in [2] it was 95%; in assay [3] it was 78%; in assay [4], 106%; in [5], 86%; in assay [6] it was 111%. Moreover, the residual activity was 100% in [7]; 119% in [8]; 105% in assay [9]; 92% in assay [10]; 59% in [11]; 45% in [12]. For the same compound, the residual activity in assay [13] came to 42%; in assay [14] it was 0%; in assay [15], 0%; in assay [16], 116%; in assay [17] it was 97%; in assay [18], 118%. The residual activity came to 100% in assay [19] and 95% in assay [20].

On to `COc1cc2ncnc(Nc3ccc(O)c(Br)c3)c2cc1OC`, for which the residual activity in [1] turned out to be 13%; in [2] it was 30%; in [3], 4%; in assay [4], 78%; in [5], 49%; in assay [6] it was 106%. Moreover, the residual activity was found to be 97% in assay [7]; 17% in [8]; 8% in assay [9]; 27% in [10]; 7% in assay [11]; 21% in assay [12]. Further, the residual activity in assay [13] was 10%; in [14], 7%; in [15], -2%; in assay [16], 68%; in [17], 45%; in [18], 98%. For the same compound, the residual activity is 75% in assay [19] and 106% in assay [20].

As for `CC(C)n1cnc2c(NCc3ccccc3)nc(NCCCO)nc21`, the residual activity turned out to be 58% in assay [1]; 98% in assay [2]; 93% in assay [3]; 92% in assay [4]; 88% in [5]; 105% in [6]. The residual activity is 101% in assay [7]; 102% in [8]; 96% in assay [9]; 89% in assay [10]; 70% in assay [11]; 87% in assay [12]. Besides, the residual activity in [13] turned out to be 86%; in assay [14], 53%; in assay [15] it was 38%; in assay [16], 87%; in [17], 92%; in [18], 100%. Further, the residual activity was found to be 90% in assay [19] and 72% in assay [20].

For the compound `O=C(Nc1cccc(Nc2nccc(Nc3cccc(C(F)(F)F)c3)n2)c1)C1CC1`, the residual activity in assay [1] is -3%; in [2] it was 81%; in assay [3] it was 25%; in assay [4], 26%; in assay [5] it was 4%; in [6], 100%. Besides, the residual activity came out at 94% in [7]; 66% in assay [8]; 44% in assay [9]; 73% in [10]; 19% in [11]; 57% in assay [12]. The residual activity in assay [13] was determined as 42%; in [14], 41%; in assay [15], 6%; in [16] it was 89%; in assay [17] it was 91%; in assay [18] it was 89%. For the same compound, the residual activity in assay [19] worked out at 84%; in assay [20], 115%.

For `CO[C@H]1C[C@@H]2CC[C@@H](C)[C@@](O)(O2)C(=O)C(=O)N2CCCC[C@H]2C(=O)O[C@H]([C@H](C)C[C@@H]2CC[C@@H](O)[C@H](OC)C2)CC(=O)[C@H](C)/C=C(\C)[C@@H](O)[C@@H](OC)C(=O)[C@H](C)C[C@H](C)/C=C/C=C/C=C/1C`, the residual activity in assay [1] was 153%; in assay [2], 100%; in assay [3], 96%; in assay [4], 102%; in assay [5], 91%; in [6] it was 101%. In addition, the residual activity in assay [7] was determined as 99%; in assay [8], 85%; in [9], 90%; in assay [10], 121%; in [11] it was 80%; in assay [12], 102%. Moreover, the residual activity stood at 124% in assay [13]; 86% in [14]; 131% in assay [15]; 83% in [16]; 116% in assay [17]; 102% in [18]. The residual activity in assay [19] is 101%; in [20] it was 86%.

Take `Cc1ccc(NC2=CC(=O)c3sc(C)nc3C2=O)cc1`: the residual activity in assay [1] stood at 82%; in assay [2] it was 97%; in assay [3], 89%; in assay [4], 84%; in assay [5], 82%; in assay [6], 98%. The residual activity in assay [7] is 98%; in assay [8], 113%; in assay [9], 105%; in assay [10], 86%; in [11] it was 80%; in assay [12], 92%. Moreover, the residual activity in [13] was determined as 98%; in assay [14], 80%; in [15], 71%; in assay [16], 102%; in assay [17], 120%; in assay [18], 108%. Moreover, the residual activity turned out to be 106% in assay [19] and 85% in assay [20].

The values above are taken from ChEMBL document CHEMBL2218924, “A broad activity screen in support of a chemogenomic map for kinase signalling research and drug discovery” (Biochem J, 2013).
